# Compound activity (PubChem)
# This is a sample that favours compounds with a hit; in the whole collection about 6% have one here.
# D3 antag = D3 dopamine receptor (human) antagonism; AID 652054; 360,000 compounds, 2.5% hits; max response, negative = inhibition, %; D3R cells, DiscoveRx beta-arrestin luminescence, antagonist mode; stronger effect = lower value; in the data active means max response below about -50%; inconclusive means no clear call, values can overlap the other calls; further: on the % scale 0 is the no-effect control and ±100 the full control effect
# Target sequence (P35462 whole entry, looked up): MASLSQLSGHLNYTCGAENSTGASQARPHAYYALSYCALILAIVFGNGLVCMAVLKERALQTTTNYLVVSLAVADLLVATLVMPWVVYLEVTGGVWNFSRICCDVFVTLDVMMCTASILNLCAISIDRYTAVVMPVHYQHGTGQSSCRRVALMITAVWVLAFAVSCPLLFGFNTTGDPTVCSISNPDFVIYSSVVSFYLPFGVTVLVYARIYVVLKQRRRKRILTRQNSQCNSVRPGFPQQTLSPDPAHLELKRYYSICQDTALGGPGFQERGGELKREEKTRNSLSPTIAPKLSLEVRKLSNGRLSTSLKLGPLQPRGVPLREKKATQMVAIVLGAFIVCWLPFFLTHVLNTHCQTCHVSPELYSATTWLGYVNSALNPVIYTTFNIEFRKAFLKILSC
#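 Cells plated overnight at 1500 cells/well, then exposed to library compounds with dopamine controls for 90 minutes at 37 degrees C. DiscoveRx reagent added for 30–60 minutes at room temperature; luminescence read, quantitative HTS format.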
# D1 antagonist = blocks dopamine activation of the human D1 receptor; P21728; HEK293 TREx D1 cells, calcium flux, dopamine EC80; stronger effect = lower value; activity change, negative = inhibition, % at 10 µM; 360,000 compounds, 3.2% hits; AID 504652; in the data active means activity change below about -30%; further: on the % scale 0 is the no-effect control and ±100 the full control effect
#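 Cells carrying a force-coupled, tetracycline-inducible human D1 receptor report calcium flux. Each well gets a 10 s baseline, compound with 180 s monitoring, then an EC80 dopamine stimulus with a second 180 s kinetic read.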
# D1 ag = agonists of human D1 dopamine receptor | P21728 | activation, % at 2 µM | HEK293 T-REx D1 cells, calcium flux, agonist mode | 360,000 compounds, 1% hits; in the data active means activation above about 30%; further: 0% is about no effect
#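 Tetracycline-induced HEK293 TREx D1 cells, force-coupled to calcium signalling, were dye-loaded with a no-wash calcium kit. Compound was pin-added after a 10 s baseline. Fluorescence was read kinetically at 1 cycle/s for 180 s, with calcium rises flagged as agonism.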
# D1 potentiator = potentiators of human D1 dopamine receptor; P21728; HEK293 TREx D1 cells, calcium flux, dopamine EC20 potentiation; potentiation, % at 10 µM; 360,000 compounds, 0.036% hits; in the data active means potentiation above about 30%; further: 0% is about no effect
# DRD3 agonist = activates the human D3 dopamine receptor | max activation, % | 410,000 compounds, 0.58% hits | D3R DiscoveRx beta-arrestin cells, luminescence, 90 min; in the data active means max activation above about 30%; further: 0% is about no effect
#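 Cells at 1500/well, incubated overnight, then treated with pinned compounds (dopamine as control) for 90 min at 37 degrees C. DiscoveRx reagent added for 30 - 60 minutes at room temperature; luminescence read.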
# * marks the source's active call; other numbers are inactive results; u = inconclusive; x = no result shown; ! = not active in a repeat.
SMILES,D3 antag,D1 antagonist,D1 ag,D1 potentiator,DRD3 agonist
COc1ccccc1-n1c(/C=C/c2c(C)n(C)c3ccccc23)nc2ccccc2c1=O,x,2,18,0,-7
CN(C(=O)CSc1nc2ccc(NC(=O)c3ccco3)cc2s1)c1ccccc1,x,-1,0,-2,-4
Cn1cccc1-c1cc2n(n1)CCC(=O)N2CCCC(=O)NCc1cccc(Cl)c1,x,1,0,-1,1
CCNC(=O)C1(C)CCCN1C(=O)c1cnc2ccccc2n1 (centres undefined),-58*,x,x,x,-3
O=C(COC(=O)c1ccc(N2CCCC2=O)cc1)Nc1ccccc1,-15,8,4,6,-2
COC(=O)c1cc2c(cc1N)OCCO2,-1,19,1,-2,5
CC(C)N1C(=O)CCC1C(=O)N1CCN(c2ccc(F)cc2)CC1 (centres undefined),2,-8,2,2,0
CC1CC(N(C(=O)c2ccco2)c2ccccc2)c2ccccc2N1 (centres undefined),-58*,-5,1,0,-18
CS(=O)(=O)c1ccc(C(=O)OCC(=O)NC23CC4CC(CC(C4)C2)C3)cc1[N+](=O)[O-],-58*,44,5,4,-11
CNC(=O)Cn1c(=O)c2cccn2c2ccc(F)cc21,x,1,3,-2,-10
COc1ccc(-c2noc(CSc3nnc(-c4ccncc4)n3-c3ccc(C)c(C)c3)n2)cc1,x,-13,9,0,1
Oc1cccc(/C=N/NC(=S)Nc2cccnc2)c1O,46,1,1,-1,25
COCCNc1oc(-c2ccccc2Cl)nc1S(=O)(=O)c1ccc(C)cc1,-11,x,x,x,-15
COc1cccc(NC(=O)CSc2nnc3c(n2)[nH]c2ccc(C)cc23)c1,-15,-84*,3,5,-29
COc1ccc(Oc2c(O)c3ccccc3n(C)c2=O)cc1,46,-45*,2,-2,10
Cc1ccc2oc(-c3ccc(Cl)c(NC(=O)c4ccc(OC(C)C)cc4)c3)nc2c1,x,3,1,-1,0
Cc1ccc(C2=NN(CC(=O)NCCCN(CC(C)C)CC(C)C)C(=O)CC2)cc1,x,6,-3,-1,-20
CCOC(=O)c1scc(-c2ccc(C)cc2)c1S(=O)(=O)N1CCN(c2ccccc2)CC1,x,0,28,-5,-17
Cc1ccccc1-c1nc(CN2CCC(C(=O)NCc3ccc(F)cc3)CC2)c(C)o1,x,-9,41*,-3,-6
Cc1ccc(C)c(N2CCN(C(=O)c3cc4c(=O)n(Cc5cccs5)ccc4nc3C)CC2)c1,x,23,3,-3,-5
Cc1ccc(S(=O)(=O)/N=C2/NC(=O)/C(=C/c3ccc(Br)o3)S2)cc1,13,-15,2,-4,-1
COc1ccc(CC2(CO)CCN(Cc3cnn(-c4ccccc4OC)c3)CC2)cc1,-89*,-1,5,-6,-19
Cc1ccc(CNC(=O)CCc2nnc3n(C)c(=O)c4sccc4n23)cc1,x,-6,0,2,6
CCc1cccc(OCCCn2ccnc2)c1,-10,-32*,6,-2,17
CC(C)CCn1c(/C=C/c2ccccc2)nc2ccccc21,x,-32*,10,-5,-9
SMILES,D3 antag,D1 antagonist,D1 ag,D1 potentiator,DRD3 agonist
Cc1cccc(N2CCN(S(=O)(=O)c3ccc4[nH]c(=O)ccc4c3)CC2)c1C,15,-35*,13,-7,23
CCCc1cc(=O)[nH]c2nnc(SCC(=O)Nc3cccc(C)c3)n12,x,x,2,3,-12
Cc1ccc(NC(=O)CN(C)CC(=O)Nc2ccc(F)c(Cl)c2)cc1,1,-55*,2,3,3
Cc1c(C(=O)NCCc2ccc(Cl)cc2)cccc1-n1cnc2cccnc21,x,2,5,-3,3
O=C(Cn1c(=O)n(-c2ccccc2Cl)c(=O)c2sc3ccccc3c21)NC1CCCCC1,x,0,39*,0,0
COc1ccc(N/C(=N/c2nc(C)cc(C)n2)NC(=O)c2ccccc2)cc1,9,-59*,0,-14,1
COC(=O)c1c(NC(=O)c2ccc(Br)s2)sc2c1CCC2,30,7,1,7,30*
Nc1c(C(=O)Nc2ccc(Cl)c(C(F)(F)F)c2)sc2nc(-c3ccncc3)ccc12,x,-1,8,-2,-9
CN1CCN(c2ccc(CNS(=O)(=O)c3ccc(F)cc3Cl)cc2)CC1,-29,-8,7,-5,-17
Cc1nc2c(=O)n(C)c(=O)n(C)c2nc1Cl,-51*,-19,7,-2,-21
Cc1ccccc1NC(=O)OCc1ccccc1,7,4,2,5,61*
Cc1cc(Cl)c(S(=O)(=O)N/N=C/c2ccc3c(c2)OCO3)c(Cl)c1,u,0,3,-6,-15
COC(=O)c1cccc(NC(=O)Nc2ccc(Cl)cc2)c1,0,-35*,26,-3,-12
CCOc1ccccc1NC(=O)c1ccc2c(c1)CCN2S(C)(=O)=O,x,-1,0,6,-17
COc1cccc(CNC(=O)c2ccc(CNS(=O)(=O)c3ccc(C)cc3)cc2)c1,x,2,-5,1,-5
CCCOc1ccc(C(=O)NNC(=S)NC(=O)c2ccco2)cc1,-22,-33*,186*,-4,1
Cc1ccc(S(=O)(=O)Cn2cnnn2)cc1,-78*,-6,3,0,-1
CC(=O)Nc1ccc(Nc2nc(C)nc3c2nnn3Cc2ccccc2Cl)cc1,-74*,0,5,4,-20
COc1cc(NC(=O)c2sc3nc(C)nc(N4CCOCC4)c3c2C)cc(OC)c1OC,43,-3,-1,-7,34*
Cc1cc2c3nonc3ccc2n1C,-3,-34*,2,-3,-5
O=C1c2ccccc2C(=O)N1SC1CCCCC1,-92*,17,3,5,1
CCOc1ccc(C(=O)c2cn(CC(=O)Nc3ccc4c(c3)OCCO4)c3ccc(F)cc3c2=O)cc1,x,-2,-1,-1,3
CCC[n+]1c2ccccc2cc2ccccc21,u,14,1,2,-17
CCCN(CCC)C(=S)NC(=O)c1ccc(Cl)cc1Cl,-182*,-7,0,-2,2
NC(=O)c1c(NC(=O)C2COc3ccccc3O2)sc2c1CCN(Cc1ccccc1)C2 (centres undefined),-9,-25,105*,-1,-13
Cc1ccc(-c2nnc(C3CCN(S(=O)(=O)c4ccc(C)c(C)c4)CC3)o2)cc1,x,-13,4,1,0
Cc1cc(Cl)cc(C)c1OCCNCc1ccccc1,u,29,13,-2,-17
CCOc1ccc(S(=O)(=O)NCc2cccn2Cc2cccc(C)c2)cc1,x,8,4,1,1
